# Publication PMC5540273 (PLoS ONE, 2017)
# Legend:
# Settings in all cases: concentration: 1 μM, replicates: in singlicate; n = 1
# RIPK1 = test system: RIPK1
# RIPK2 = test system: RIPK2
# RIPK4 = test system: RIPK4
# RIPK5 = test system: RIPK5
# ROCK1 = test system: ROCK1
# ROCK2 = test system: ROCK2
# ROS1 = test system: ROS1
# [1] = test system: RPS6KA4(Kin.Dom.1-N-terminal)
# [2] = test system: RPS6KA4(Kin.Dom.2-C-terminal)
# [3] = test system: RPS6KA5(Kin.Dom.1-N-terminal)
# [4] = test system: RPS6KA5(Kin.Dom.2-C-terminal)
# [5] = test system: T1, RSK1(Kin.Dom.1-N-terminal)
# T1 construct: gene RPS6KA1
# [6] = test system: T2, RSK1(Kin.Dom.2-C-terminal)
# T2 construct: gene RPS6KA1
# [7] = test system: T3, RSK2(Kin.Dom.1-N-terminal)
# T3 construct: gene RPS6KA3
# [8] = test system: T4, RSK2(Kin.Dom.2-C-terminal)
# T4 construct: gene RPS6KA3
# [9] = test system: T5, RSK3(Kin.Dom.1-N-terminal)
# T5 construct: gene RPS6KA2
# [10] = test system: T6, RSK3(Kin.Dom.2-C-terminal)
# T6 construct: gene RPS6KA2
# [11] = test system: T7, RSK4(Kin.Dom.1-N-terminal)
# T7 construct: gene RPS6KA6
# [12] = test system: T8, RSK4(Kin.Dom.2-C-terminal)
# T8 construct: gene RPS6KA6
# S6K1 = test system: S6K1
# 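Note: KINOMEscan kinase panel screen.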
Compound,%Inh (RIPK1) [%],%Inh (RIPK2) [%],%Inh (RIPK4) [%],%Inh (RIPK5) [%],%Inh (ROCK1) [%],%Inh (ROCK2) [%],%Inh (ROS1) [%],%Inh [1] [%],%Inh [2] [%],%Inh [3] [%],%Inh [4] [%],%Inh [5] [%],%Inh [6] [%],%Inh [7] [%],%Inh [8] [%],%Inh [9] [%],%Inh [10] [%],%Inh [11] [%],%Inh [12] [%],%Inh (S6K1) [%]
Cc1ccc(C)c(NC(=O)NCCNc2ccnc(Nc3ccc(F)cc3)n2)c1 [GSK1379878],4,0,0,9,7,0,16,0,0,0,5,0,0,0,0,0,0,0,0,0
c1ccc(-c2ccc3c(-c4ccnc(Nc5ccc6c(c5)OCCO6)n4)cnn3n2)cc1 [GW818941],3,9,0,0,28,10,5,33,0,10,7,0,2,0,23,0,3,0,4,3
FC(F)(F)c1cc(Nc2nccc(-c3c(-c4ccc(Cl)cc4)nn4ncccc34)n2)ccc1Cl [GW829351],0,6,0,0,50,0,0,0,0,0,0,0,28,11,0,0,0,0,45,0
Nc1nc(-c2ccc3c(N)n[nH]c3c2)cc(N2CCCCC2)n1 [GSK2228768],0,0,7,0,0,0,6,4,0,6,0,0,0,0,0,15,0,0,0,0
COc1ccc(Nc2nccc(N3CCC(NC(=O)c4cccc(NC(C)=O)c4)C3)n2)cc1 (stereo not drawn) [GSK1379732],21,7,0,0,33,50,8,21,0,9,20,0,0,0,16,23,6,0,27,0
FC(F)(F)c1ccc(-c2nn3ncccc3c2-c2ccnc(Nc3cccc(C(F)(F)F)c3)n2)cc1 [GW828205],0,0,0,0,0,0,0,16,0,0,3,12,0,0,6,0,0,0,3,0
COC(=O)c1c(-c2ccccc2)c2cc(Cl)ccc2c(=O)n1Cc1ccc(S(C)(=O)=O)cc1,0,0,13,4,6,0,0,0,5,8,0,5,11,5,15,9,6,0,8,0
CSc1nn2c(=O)cc(N3CCOCC3)nc2n1Cc1cccc(Cl)c1Cl [GSK2347225],0,20,7,0,15,0,46,17,0,11,8,18,15,0,0,10,0,0,9,0
Nc1n[nH]c2nnc(-c3ccccc3)cc12 [SB-517389],0,17,17,0,0,0,0,4,38,5,2,28,9,0,76,4,24,0,25,25
OCCOCCn1ccc2ncnc(Nc3ccc(Oc4cccc(Cl)c4)c(Cl)c3)c21,0,48,0,0,0,0,0,17,0,0,0,0,0,0,0,3,4,0,2,0
CCn1c(-c2ccncc2)nc2cnccc21 [SB-735216],0,15,10,14,31,13,2,0,11,0,0,19,16,19,34,8,40,14,39,32
COc1ccc(NC(=O)c2ccc(-c3cc(-c4nnc(C)o4)ccc3C)cc2)cc1 [GW595885],0,0,9,0,10,13,0,0,0,12,0,17,0,0,0,0,0,0,5,4
COc1ccc(NC(=O)Nc2ccc(C)c(-c3ccc(C(=O)Nc4ccncc4)cc3)c2)cc1 [GSK1398475],16,2,1,0,0,0,0,0,0,0,0,16,3,0,0,0,0,0,22,0
Fc1ccc(Nc2nccc(-c3c(-c4ccc(Cl)cc4)nn4ncccc34)n2)cc1F [GW829058],0,12,29,37,20,33,14,25,3,2,18,27,10,31,42,6,0,30,0,4
CCC(CC)(CC)n1cnc2c(N)ncnc21 [SKF-97620],0,1,41,25,44,0,0,24,13,14,4,0,34,41,10,0,22,40,2,16
